What all share (assay): DAPPL (digital affinity profiling via proximity ligation, sequencing); 10 mM Tris-HCl pH 7.5, 50 mM NaCl, 1 mM DTT, 4% glycerol, room temperature, 30 min; GST-TFs on glutathione beads, 16-mer random dsDNA library, 0.1% formaldehyde crosslink after washing; high values mean tight binding
One assay has as its target T1, FEV (Homo sapiens, UniProt Q99581 1-238).
T1 sequence: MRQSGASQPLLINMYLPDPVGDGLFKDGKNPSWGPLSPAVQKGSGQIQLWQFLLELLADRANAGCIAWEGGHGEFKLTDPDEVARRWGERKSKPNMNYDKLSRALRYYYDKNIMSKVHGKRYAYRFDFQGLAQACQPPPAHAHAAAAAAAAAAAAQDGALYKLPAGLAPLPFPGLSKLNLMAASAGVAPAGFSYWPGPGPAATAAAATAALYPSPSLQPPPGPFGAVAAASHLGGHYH
To be noted: protein: recombinant; tags: N-terminal GST; dsDNA, one strand shown. The gist of the method: (§1)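 A tag-only sample was pooled with DNA-barcoded human transcription factors that had been expressed in yeast as GST fusions and captured on glutathione beads. The pools were incubated for 30 min at room temperature with 200 nmole of a random double-stranded 16-mer DNA library in Tris/NaCl/DTT/glycerol buffer, then washed, crosslinked with 0.1% formaldehyde, proximity-ligated (BsaI/T4 ligase, 1 h, 37 °C), PCR-amplified and sequenced on an Illumina NextSeq500. Binding signal is each hexamer's read frequency for a factor divided by its frequency for the tag-only sample.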

The next assay addresses ETV5 (Homo sapiens, UniProt P41161 1-510). The note with it: protein: recombinant; tags: N-terminal GST; dsDNA, one strand shown. In outline: as §1
The next assay deals with HSF1 (Homo sapiens, UniProt Q00613 1-529). The note with it: protein: recombinant; tags: N-terminal GST; chain copies: 3; dsDNA, one strand shown. In outline: as §1
The target in another assay is T2, SPIC (Homo sapiens, UniProt Q8N5J4 1-248).
T2 sequence: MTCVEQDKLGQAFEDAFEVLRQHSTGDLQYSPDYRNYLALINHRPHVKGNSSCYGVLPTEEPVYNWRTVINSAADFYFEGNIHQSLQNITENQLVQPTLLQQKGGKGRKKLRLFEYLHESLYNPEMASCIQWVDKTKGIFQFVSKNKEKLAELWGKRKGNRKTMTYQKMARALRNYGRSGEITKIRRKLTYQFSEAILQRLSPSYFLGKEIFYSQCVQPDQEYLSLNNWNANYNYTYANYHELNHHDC
The note with it: protein: recombinant; tags: N-terminal GST; dsDNA, one strand shown. In outline: as §1

Another assay addresses ELF4 (Homo sapiens, UniProt Q99607 1-663). The note with it: protein: recombinant; tags: N-terminal GST; dsDNA, one strand shown. The gist of the method: as §1
In the next assay the target is T3, ELK4 (Homo sapiens, UniProt P28324-2 1-405).
T3 sequence: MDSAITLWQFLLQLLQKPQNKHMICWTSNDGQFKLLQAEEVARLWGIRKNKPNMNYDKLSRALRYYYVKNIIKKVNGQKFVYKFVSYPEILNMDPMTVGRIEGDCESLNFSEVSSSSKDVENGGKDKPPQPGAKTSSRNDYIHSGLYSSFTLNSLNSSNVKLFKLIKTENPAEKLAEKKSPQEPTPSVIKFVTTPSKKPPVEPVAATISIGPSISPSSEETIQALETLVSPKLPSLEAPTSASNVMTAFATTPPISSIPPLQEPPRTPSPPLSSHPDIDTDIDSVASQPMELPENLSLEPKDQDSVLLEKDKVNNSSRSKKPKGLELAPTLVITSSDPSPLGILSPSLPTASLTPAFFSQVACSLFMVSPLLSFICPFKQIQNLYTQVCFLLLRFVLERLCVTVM
To be noted: protein: recombinant; tags: N-terminal GST; dsDNA, one strand shown. In outline: as §1

The next assay concerns the target T4, ETV2 (Homo sapiens, UniProt O00321 1-342).
T4 sequence: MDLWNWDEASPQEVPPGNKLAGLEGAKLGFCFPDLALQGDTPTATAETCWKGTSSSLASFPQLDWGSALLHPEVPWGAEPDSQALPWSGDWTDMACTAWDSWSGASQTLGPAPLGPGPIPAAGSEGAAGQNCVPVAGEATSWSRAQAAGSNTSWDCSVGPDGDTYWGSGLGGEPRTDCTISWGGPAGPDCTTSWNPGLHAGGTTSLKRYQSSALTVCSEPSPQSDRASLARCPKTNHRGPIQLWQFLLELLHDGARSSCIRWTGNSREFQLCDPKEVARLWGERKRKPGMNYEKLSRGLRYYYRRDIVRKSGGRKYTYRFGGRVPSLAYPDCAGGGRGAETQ
The note with it: protein: recombinant; tags: N-terminal GST; dsDNA, one strand shown. In outline: as §1

The target of another assay is T5, ELF3 (Homo sapiens, UniProt P78545 1-371).
T5 sequence: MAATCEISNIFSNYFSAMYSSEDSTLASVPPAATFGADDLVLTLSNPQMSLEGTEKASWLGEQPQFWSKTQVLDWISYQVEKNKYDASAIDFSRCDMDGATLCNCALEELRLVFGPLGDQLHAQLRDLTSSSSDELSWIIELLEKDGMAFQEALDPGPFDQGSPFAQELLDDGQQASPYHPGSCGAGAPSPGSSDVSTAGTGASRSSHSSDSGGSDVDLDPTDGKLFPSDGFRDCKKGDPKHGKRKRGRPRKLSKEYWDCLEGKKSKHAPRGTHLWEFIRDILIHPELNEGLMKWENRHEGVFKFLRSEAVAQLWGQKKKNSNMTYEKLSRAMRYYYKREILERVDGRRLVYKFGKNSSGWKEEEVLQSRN
The note with it: protein: recombinant; tags: N-terminal GST; dsDNA, one strand shown. In outline: as §1

The target of the next assay is CRX (Homo sapiens, UniProt O43186 1-299). To be noted: protein: recombinant; tags: N-terminal GST; dsDNA, one strand shown. In outline:
as §1

Another assay concerns the target ETV1 (Homo sapiens, UniProt P50549 1-477). The note with it: protein: recombinant; tags: N-terminal GST; dsDNA, one strand shown. The gist of the method: as §1
For another assay, the target named is T6, ERF (Homo sapiens, UniProt P50548 1-548).
T6 sequence: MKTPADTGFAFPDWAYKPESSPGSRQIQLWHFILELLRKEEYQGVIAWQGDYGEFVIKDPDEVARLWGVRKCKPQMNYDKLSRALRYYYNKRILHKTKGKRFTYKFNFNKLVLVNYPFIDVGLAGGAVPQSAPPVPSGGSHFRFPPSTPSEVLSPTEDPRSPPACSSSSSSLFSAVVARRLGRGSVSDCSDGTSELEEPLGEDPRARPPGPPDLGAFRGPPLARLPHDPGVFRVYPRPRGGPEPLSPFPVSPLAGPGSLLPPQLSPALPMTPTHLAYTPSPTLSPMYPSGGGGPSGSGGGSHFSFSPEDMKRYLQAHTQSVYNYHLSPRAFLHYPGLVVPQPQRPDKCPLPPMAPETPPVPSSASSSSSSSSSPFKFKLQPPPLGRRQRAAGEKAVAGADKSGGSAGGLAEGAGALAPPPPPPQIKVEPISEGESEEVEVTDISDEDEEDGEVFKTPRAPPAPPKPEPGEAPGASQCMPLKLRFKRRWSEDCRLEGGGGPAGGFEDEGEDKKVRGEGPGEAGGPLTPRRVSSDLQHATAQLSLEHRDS
To be noted: protein: recombinant; tags: N-terminal GST; dsDNA, one strand shown. In outline:
as §1

For another assay, the target named is T7, ETV3L (Homo sapiens, UniProt Q6ZN32 1-361).
T7 sequence: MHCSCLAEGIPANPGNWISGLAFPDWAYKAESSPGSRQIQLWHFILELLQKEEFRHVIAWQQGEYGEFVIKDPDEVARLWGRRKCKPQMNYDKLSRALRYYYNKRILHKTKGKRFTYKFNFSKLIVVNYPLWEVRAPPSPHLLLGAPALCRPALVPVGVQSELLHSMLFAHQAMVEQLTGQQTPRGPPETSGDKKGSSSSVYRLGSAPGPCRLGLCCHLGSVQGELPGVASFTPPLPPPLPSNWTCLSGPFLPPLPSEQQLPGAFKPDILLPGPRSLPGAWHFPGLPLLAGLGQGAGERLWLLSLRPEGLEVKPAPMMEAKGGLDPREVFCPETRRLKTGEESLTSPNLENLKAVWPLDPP
To be noted: protein: recombinant; tags: N-terminal GST; dsDNA, one strand shown. In outline:
as §1

The next assay concerns the target T8, ETS2 (Homo sapiens, UniProt P15036 1-469).
T8 sequence: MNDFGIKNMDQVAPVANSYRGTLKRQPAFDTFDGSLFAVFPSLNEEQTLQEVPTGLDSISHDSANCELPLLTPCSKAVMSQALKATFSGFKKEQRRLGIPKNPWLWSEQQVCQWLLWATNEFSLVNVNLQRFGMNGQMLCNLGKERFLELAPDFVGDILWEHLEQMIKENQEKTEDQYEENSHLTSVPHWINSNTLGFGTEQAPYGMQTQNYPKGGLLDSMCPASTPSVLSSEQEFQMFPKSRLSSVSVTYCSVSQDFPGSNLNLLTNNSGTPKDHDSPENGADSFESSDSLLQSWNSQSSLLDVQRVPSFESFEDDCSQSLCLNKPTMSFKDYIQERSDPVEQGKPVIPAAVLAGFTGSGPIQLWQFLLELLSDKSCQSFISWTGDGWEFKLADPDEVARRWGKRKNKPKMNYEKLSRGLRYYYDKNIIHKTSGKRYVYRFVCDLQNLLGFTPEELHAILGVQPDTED
To be noted: protein: recombinant; tags: N-terminal GST; dsDNA, one strand shown. In outline:
as §1

A further assay concerns the target T9, SPDEF (Homo sapiens, UniProt O95238 1-335).
T9 sequence: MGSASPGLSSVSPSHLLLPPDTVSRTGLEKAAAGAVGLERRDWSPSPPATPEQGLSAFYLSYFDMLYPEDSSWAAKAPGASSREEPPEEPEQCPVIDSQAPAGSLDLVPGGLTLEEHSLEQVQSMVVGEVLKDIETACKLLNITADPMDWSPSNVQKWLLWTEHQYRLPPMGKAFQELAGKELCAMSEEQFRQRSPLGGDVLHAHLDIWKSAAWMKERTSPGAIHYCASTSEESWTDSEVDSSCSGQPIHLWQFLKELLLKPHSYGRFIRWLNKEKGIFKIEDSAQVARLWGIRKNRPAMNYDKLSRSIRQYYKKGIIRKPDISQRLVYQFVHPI
The note with it: protein: recombinant; tags: N-terminal GST; dsDNA, one strand shown. In outline:
as §1

A further assay concerns the target T10, ETV7 (Homo sapiens, UniProt Q9Y603 1-341).
T10 sequence: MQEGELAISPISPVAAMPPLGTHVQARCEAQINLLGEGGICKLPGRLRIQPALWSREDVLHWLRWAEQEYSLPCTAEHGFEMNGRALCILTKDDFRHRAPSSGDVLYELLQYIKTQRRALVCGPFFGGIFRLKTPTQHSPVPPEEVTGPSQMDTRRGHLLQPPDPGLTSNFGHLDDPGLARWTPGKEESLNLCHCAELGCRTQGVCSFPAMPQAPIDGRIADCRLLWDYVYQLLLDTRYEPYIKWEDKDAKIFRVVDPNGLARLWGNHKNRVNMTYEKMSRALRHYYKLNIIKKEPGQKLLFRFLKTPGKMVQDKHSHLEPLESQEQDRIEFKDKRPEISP
To be noted: protein: recombinant; tags: N-terminal GST; dsDNA, one strand shown. The gist of the method:
as §1

The next assay concerns the target T11, ELF5 (Homo sapiens, UniProt Q9UKW6-2 1-255).
T11 sequence: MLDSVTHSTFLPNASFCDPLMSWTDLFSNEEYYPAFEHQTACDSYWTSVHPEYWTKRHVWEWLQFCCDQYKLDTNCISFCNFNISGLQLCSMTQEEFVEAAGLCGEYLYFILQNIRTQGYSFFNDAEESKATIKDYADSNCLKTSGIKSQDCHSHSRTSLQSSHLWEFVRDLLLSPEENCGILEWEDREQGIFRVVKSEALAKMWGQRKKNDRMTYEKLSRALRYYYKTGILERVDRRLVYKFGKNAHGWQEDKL
The note with it: protein: recombinant; tags: N-terminal GST; dsDNA, one strand shown. The gist of the method:
as §1

For another assay, the target named is T12, ETV3 (Homo sapiens, UniProt P41162-2 1-143).
T12 sequence: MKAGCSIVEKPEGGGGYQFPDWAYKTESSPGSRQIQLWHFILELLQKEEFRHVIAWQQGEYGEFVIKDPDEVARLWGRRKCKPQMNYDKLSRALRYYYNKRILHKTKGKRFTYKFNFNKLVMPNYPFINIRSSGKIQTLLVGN
The note with it: protein: recombinant; tags: N-terminal GST; dsDNA, one strand shown. In outline: as §1

The target of the next assay is ETV6 (Homo sapiens, UniProt P41212 1-452). The note with it: protein: recombinant; tags: N-terminal GST; dsDNA, one strand shown. The gist of the method: as §1
Chain of ETV6 (P41212 whole entry): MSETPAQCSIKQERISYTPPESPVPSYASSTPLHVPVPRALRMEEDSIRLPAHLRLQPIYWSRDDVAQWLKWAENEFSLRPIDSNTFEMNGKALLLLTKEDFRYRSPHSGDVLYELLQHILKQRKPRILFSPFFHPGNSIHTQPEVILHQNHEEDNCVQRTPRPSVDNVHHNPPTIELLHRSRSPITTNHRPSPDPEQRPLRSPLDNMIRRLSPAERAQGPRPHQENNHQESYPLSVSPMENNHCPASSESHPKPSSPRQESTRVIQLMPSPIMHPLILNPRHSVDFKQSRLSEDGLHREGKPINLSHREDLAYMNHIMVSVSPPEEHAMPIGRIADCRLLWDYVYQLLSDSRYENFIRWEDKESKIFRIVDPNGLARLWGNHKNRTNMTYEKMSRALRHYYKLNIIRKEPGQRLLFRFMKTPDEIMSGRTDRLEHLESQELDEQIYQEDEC

Chain of ETV1 (P50549 whole entry): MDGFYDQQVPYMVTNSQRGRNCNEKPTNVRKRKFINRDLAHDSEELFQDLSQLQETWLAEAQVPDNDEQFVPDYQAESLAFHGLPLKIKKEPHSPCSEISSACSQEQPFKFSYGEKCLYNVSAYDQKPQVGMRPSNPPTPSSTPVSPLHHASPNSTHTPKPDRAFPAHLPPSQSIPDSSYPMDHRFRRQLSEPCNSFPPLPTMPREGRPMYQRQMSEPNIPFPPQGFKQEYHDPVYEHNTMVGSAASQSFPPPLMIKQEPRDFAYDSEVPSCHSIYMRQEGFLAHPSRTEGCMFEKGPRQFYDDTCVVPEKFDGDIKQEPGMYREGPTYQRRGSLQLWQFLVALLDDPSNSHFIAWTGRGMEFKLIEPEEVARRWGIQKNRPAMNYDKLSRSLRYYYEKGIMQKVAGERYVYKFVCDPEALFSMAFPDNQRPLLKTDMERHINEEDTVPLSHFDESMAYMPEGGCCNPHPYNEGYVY
Chain of ELF4 (Q99607 whole entry): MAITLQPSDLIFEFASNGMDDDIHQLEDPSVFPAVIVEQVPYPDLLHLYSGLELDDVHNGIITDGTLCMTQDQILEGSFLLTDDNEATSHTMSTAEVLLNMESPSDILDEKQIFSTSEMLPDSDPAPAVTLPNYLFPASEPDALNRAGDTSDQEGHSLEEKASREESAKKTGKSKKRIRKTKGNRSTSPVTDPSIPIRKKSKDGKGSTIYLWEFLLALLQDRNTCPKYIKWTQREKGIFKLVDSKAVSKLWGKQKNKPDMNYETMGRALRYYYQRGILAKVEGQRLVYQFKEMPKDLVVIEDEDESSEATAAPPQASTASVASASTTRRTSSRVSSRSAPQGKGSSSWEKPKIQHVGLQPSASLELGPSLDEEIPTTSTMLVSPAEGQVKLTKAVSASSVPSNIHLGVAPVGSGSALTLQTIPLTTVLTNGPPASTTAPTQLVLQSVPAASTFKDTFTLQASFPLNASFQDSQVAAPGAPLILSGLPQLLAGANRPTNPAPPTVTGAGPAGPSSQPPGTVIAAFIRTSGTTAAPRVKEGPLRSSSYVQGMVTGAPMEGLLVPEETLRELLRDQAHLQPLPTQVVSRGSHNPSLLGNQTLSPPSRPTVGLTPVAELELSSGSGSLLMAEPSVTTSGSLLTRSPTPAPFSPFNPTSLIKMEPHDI
Chain of CRX (O43186 whole entry): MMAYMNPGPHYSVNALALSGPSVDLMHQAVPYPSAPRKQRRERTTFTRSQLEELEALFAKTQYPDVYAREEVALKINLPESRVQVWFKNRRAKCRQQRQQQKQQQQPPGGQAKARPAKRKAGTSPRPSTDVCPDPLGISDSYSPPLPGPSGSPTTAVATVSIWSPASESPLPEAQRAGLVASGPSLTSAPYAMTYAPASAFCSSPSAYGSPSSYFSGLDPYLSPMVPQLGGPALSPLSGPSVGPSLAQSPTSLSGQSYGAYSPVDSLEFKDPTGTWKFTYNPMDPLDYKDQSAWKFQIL
Chain of ETV5 (P41161 whole entry): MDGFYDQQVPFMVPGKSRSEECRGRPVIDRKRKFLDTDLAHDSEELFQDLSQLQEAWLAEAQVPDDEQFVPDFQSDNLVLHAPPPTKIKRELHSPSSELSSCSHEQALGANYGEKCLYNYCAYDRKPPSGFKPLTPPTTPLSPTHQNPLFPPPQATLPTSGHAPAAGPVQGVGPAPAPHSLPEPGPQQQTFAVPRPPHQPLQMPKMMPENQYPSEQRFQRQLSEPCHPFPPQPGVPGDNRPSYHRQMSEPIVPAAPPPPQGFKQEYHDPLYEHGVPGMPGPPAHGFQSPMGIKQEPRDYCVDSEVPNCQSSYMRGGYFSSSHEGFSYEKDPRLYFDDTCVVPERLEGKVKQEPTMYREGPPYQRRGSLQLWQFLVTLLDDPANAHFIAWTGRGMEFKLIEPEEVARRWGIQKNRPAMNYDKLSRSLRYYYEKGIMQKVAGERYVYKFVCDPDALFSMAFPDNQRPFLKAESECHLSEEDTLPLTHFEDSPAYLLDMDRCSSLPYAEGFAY
Chain of HSF1 (Q00613 whole entry): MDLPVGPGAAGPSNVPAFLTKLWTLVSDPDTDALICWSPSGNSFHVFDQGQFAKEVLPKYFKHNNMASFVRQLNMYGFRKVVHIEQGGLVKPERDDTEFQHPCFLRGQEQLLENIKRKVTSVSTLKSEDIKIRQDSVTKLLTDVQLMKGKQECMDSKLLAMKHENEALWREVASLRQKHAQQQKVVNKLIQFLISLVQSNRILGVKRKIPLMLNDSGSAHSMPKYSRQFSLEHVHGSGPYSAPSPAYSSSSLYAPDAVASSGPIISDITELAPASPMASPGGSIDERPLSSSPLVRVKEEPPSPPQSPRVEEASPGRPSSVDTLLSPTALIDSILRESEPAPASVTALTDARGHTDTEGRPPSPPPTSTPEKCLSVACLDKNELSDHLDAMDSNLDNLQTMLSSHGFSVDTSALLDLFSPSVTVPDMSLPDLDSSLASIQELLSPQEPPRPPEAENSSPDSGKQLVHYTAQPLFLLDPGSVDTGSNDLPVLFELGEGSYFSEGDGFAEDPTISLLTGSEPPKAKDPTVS

For the sequence ACCCTA, the binding signal was 1.22 fold enrichment (6-mer frequency, TF over GST control) in the assay with FEV; 1.21 fold enrichment (6-mer frequency, TF over GST control) with ETV5; 1.18 fold enrichment (6-mer frequency, TF over GST control) with HSF1; 1.19 fold enrichment (6-mer frequency, TF over GST control) with SPIC; 1.26 fold enrichment (6-mer frequency, TF over GST control) with ELF4; 1.24 fold enrichment (6-mer frequency, TF over GST control) with ELK4. Further, the binding signal with ETV2 was 1.27 fold enrichment (6-mer frequency, TF over GST control); with ELF3, 1.23 fold enrichment (6-mer frequency, TF over GST control); with CRX, 1.29 fold enrichment (6-mer frequency, TF over GST control); with ETV1 it was 1.45 fold enrichment (6-mer frequency, TF over GST control); with ERF it was 1.3 fold enrichment (6-mer frequency, TF over GST control); in the assay with ETV3L it was 1.26 fold enrichment (6-mer frequency, TF over GST control). Further, the binding signal was 1.24 fold enrichment (6-mer frequency, TF over GST control) in the assay with ETS2; 1.19 fold enrichment (6-mer frequency, TF over GST control) with SPDEF; 1.27 fold enrichment (6-mer frequency, TF over GST control) with ETV7; 1.19 fold enrichment (6-mer frequency, TF over GST control) with ELF5; 1.25 fold enrichment (6-mer frequency, TF over GST control) in the assay with ETV3; 1.17 fold enrichment (6-mer frequency, TF over GST control) in the assay with ETV6.
